PubChem BioAssay AID1159580 (chemical genetic matrix, 2015)
Where “and” joins values, the source holds several entries; their conditions need not be identical. Equal entries are not always repeated. In all, about 5,500 compounds went through this assay and about 2,000 (36%) were called active. Another 18% or so got no clear call; they are omitted. Rule as the data show it: active = normalized growth mostly below about 0.91 (no sharp cut-off); inconclusive = no clear call, values can overlap the other calls; inactive = mostly above about 0.92. The list shows a part of the results.

Assay: chemical genetic growth profiling, strain panel (AID 1159580);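 also: tested at 20 µM; growth read once vehicle control cultures reached saturation at 30 °C; 1 = growth at the plate median or of vehicle wells; lower values mean less growth of the strain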
Settings: S. cerevisiae deletion strains, growth OD

Measured: normalized growth

Cc1cc2cc3c(C)cc(=O)oc3c(C)c2o1
0.908 (active) and 0.94 (inactive): locus YHR030C, strain SLT2, stronger effect = lower value
inactive: locus YAL013W, strain DEP1, stronger effect = lower value 0.965 | locus YAL021C, strain ccr4, stronger effect = lower value 0.992 | locus YAL026C, strain drs2, stronger effect = lower value 0.949 | locus YAL030W, strain snc1, stronger effect = lower value 1.01 | locus YBL061C, strain skt5, stronger effect = lower value 0.997 | locus YBR009C, strain hhf1, stronger effect = lower value 0.937 | locus YBR021W, strain FUR4, stronger effect = lower value 1 | locus YBR023C, strain chs3, stronger effect = lower value 0.968 | locus YBR171W, strain sec66, stronger effect = lower value 0.959 | locus YBR229C, strain ROT2, stronger effect = lower value 0.967 | locus YBR231C, strain swc5, stronger effect = lower value 0.993 | locus YBR279W, strain paf1, stronger effect = lower value 0.949 | locus YCL011C, strain gbp2, stronger effect = lower value 0.955 | locus YCL016C, strain dcc1, stronger effect = lower value 0.939 | locus YCL029C, strain bik1, stronger effect = lower value 0.958 | locus YCL061C, strain MRC1, stronger effect = lower value 1 | locus YCL069W, strain vba3, stronger effect = lower value 0.955 | locus YCR088W, strain abp1, stronger effect = lower value 0.987 | locus YDL005C, strain med2, stronger effect = lower value 0.993 | locus YDL035C, strain GPR1, stronger effect = lower value 0.92 | locus YDL040C, strain nat1, stronger effect = lower value 1 | locus YDL074C, strain BRE1, stronger effect = lower value 0.832 | locus YDL101C, strain DUN1, stronger effect = lower value 0.933 | locus YDL134C, strain PPH21, stronger effect = lower value 0.951 | locus YDL185W, strain tfp1, stronger effect = lower value 0.958 | locus YDL192W, strain arf1, stronger effect = lower value 0.966 | locus YDR001C, strain nth1, stronger effect = lower value 0.984 | locus YDR069C, strain doa4, stronger effect = lower value 1.02 | locus YDR101C, strain arx1, stronger effect = lower value 0.951 | locus YDR137W, strain rgp1, stronger effect = lower value 1.03 | locus YDR150W, strain NUM1, stronger effect = lower value 0.993 | locus YDR159W, strain sac3, stronger effect = lower value 0.996 | locus YDR162C, strain NBP2, stronger effect = lower value 0.956 | locus YDR297W, strain sur2, stronger effect = lower value 1.01 | locus YDR318W, strain mcm21, stronger effect = lower value 0.94 | locus YDR334W, strain swr1, stronger effect = lower value 1 | locus YDR335W, strain msn5, stronger effect = lower value 1 | locus YDR388W, stronger effect = lower value 0.956 | locus YDR392W, strain spt3, stronger effect = lower value 0.875 | locus YDR502C, strain sam2, stronger effect = lower value 0.957 | locus YEL003W, strain gim4, stronger effect = lower value 0.972 | locus YEL037C, strain rad23, stronger effect = lower value 0.949 | locus YEL061C, strain CIN8 (second series), stronger effect = lower value 0.989 | locus YEL061C, strain CIN8, stronger effect = lower value 0.98 | locus YER015W, strain faa2, stronger effect = lower value 0.981 | locus YER016W, strain bim1, stronger effect = lower value 1 | locus YER110C, stronger effect = lower value 0.969 | locus YER111C, strain swi4, stronger effect = lower value 0.991 | locus YER155C, strain BEM2 (second series), stronger effect = lower value 0.926 | locus YER155C, strain BEM2, stronger effect = lower value 0.982 | locus YER167W, strain BCK2, stronger effect = lower value 0.975 | locus YFR010W, strain ubp6, stronger effect = lower value 0.965 | locus YGL078C, strain dbp3, stronger effect = lower value 0.982 | locus YGL086W, strain mad1, stronger effect = lower value 0.973 | locus YGL167C, strain pmr1, stronger effect = lower value 1.01 | locus YGL173C, strain kem1, stronger effect = lower value 0.997 | locus YGL227W, strain vid30, stronger effect = lower value 0.999 | locus YGL240W, strain doc1, stronger effect = lower value 0.98 | locus YGL248W, strain PDE1, stronger effect = lower value 0.929 | locus YGL253W, strain hxk2, stronger effect = lower value 0.953 | locus YGR078C, strain PAC10, stronger effect = lower value 0.879 | locus YGR135W, strain pre9, stronger effect = lower value 0.905 | locus YGR229C, strain SMI1, stronger effect = lower value 0.867 | locus YGR252W, strain gcn5, stronger effect = lower value 0.917 | locus YHR013C, strain ard1, stronger effect = lower value 0.877 | locus YHR027C, strain rpn1, stronger effect = lower value 1 | locus YHR079C, strain IRE1 (second series), stronger effect = lower value 0.981 | locus YHR079C, strain IRE1, stronger effect = lower value 0.948 | locus YHR094C, strain hxt1, stronger effect = lower value 0.992 | locus YHR129C, strain ARP1, stronger effect = lower value 0.967 | locus YHR142W, strain chs7, stronger effect = lower value 0.944 | locus YHR200W, strain rpn10, stronger effect = lower value 0.941 | locus YIL066C, strain RNR3, stronger effect = lower value 0.918 | locus YIL073C, strain SPO22, stronger effect = lower value 0.888 | locus YIL125W, strain kgd1, stronger effect = lower value 1 | locus YIR030C, strain dcg1, stronger effect = lower value 0.988 | locus YJL092W, strain hpr5, stronger effect = lower value 0.978 | locus YJL095W, strain BCK1 (second series), stronger effect = lower value 0.988 | locus YJL115W, strain asf1, stronger effect = lower value 0.991 | locus YJL129C, strain trk1, stronger effect = lower value 1.02 | locus YJL134W, strain LCB3, stronger effect = lower value 0.977 | locus YJL154C, strain vps35, stronger effect = lower value 0.99 | locus YJL164C, strain tpk1, stronger effect = lower value 0.95 | locus YJL166W, strain qcr8, stronger effect = lower value 0.989 | locus YJL187C, strain SWE1 (second series), stronger effect = lower value 0.91 | locus YJR043C, strain POL32, stronger effect = lower value 0.89 | locus YJR066W, strain TOR1, stronger effect = lower value 0.89 | locus YJR075W, strain HOC1, stronger effect = lower value 0.946
0.752 (active) and 0.891 (inactive): locus YJL095W, strain BCK1, stronger effect = lower value
active: locus YDR195W, strain ref2 1.28 [resistant]
